From PubChem BioAssay (NCATS)
Records with an inconclusive call do not appear. Active and inactive are the calls of the source. Calls follow the shape of the dose curve; as a rule, active = well fitted inhibition curve with a large enough effect; inconclusive = small, poorly fitted or top-dose-only effect; inactive = flat fitted curve, though single readings scatter.

What was measured:
[1] = qHTS profiling for inhibitors of Plasmodium falciparum proliferation (AID 504749); also: nearly all actives have a fitted effect of over 60% in size; also: potency is read from the fitted curve at half-maximal effect;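 as to activity, negative = inhibition: 0% = DMSO vehicle and full inhibition = artemisinin control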; settings: P. falciparum in erythrocytes, SYBR Green DNA, 72 h
In short: (§1)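 P. falciparum-infected erythrocytes (0.3% parasitemia, 2.5% hematocrit final) were exposed to compounds for 72 h at 37 C in 5% CO2, then lysed with SYBR Green buffer overnight at room temperature; parasite DNA fluorescence was normalized to artemisinin and DMSO controls.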

[2] = test system: 3D7; test: as above; settings: P. falciparum in erythrocytes, SYBR Green DNA, 72 h; series mostly up to 28.7 µM
In short: as §1

[3] = test system: 7G8; test: as above; settings: P. falciparum in erythrocytes, SYBR Green DNA, 72 h; series mostly up to 28.7 µM
In short: as §1

[4] = test system: AA1029; test: as above; settings: P. falciparum in erythrocytes, SYBR Green DNA, 72 h; series mostly up to 28.7 µM
In short: as §1

[5] = test system: AS120; test: as above; settings: P. falciparum in erythrocytes, SYBR Green DNA, 72 h; series mostly up to 28.7 µM
In short: as §1

[6] = test system: ATS189; test: as above; settings: P. falciparum in erythrocytes, SYBR Green DNA, 72 h; series mostly up to 28.7 µM
In short: as §1

[7] = test system: ATS95; test: as above; settings: P. falciparum in erythrocytes, SYBR Green DNA, 72 h; series mostly up to 28.7 µM
In short: as §1

[8] = test system: C2A; test: as above; settings: P. falciparum in erythrocytes, SYBR Green DNA, 72 h; series mostly up to 28.7 µM
In short: as §1

[9] = test system: CP185; test: as above; settings: P. falciparum in erythrocytes, SYBR Green DNA, 72 h; series mostly up to 28.7 µM
In short: as §1

[10] = qHTS for identification of novel therapeutic agents for treatment of microphthalmiaassociated transcription factor (MiT) renal cell carcinoma (RCC) (AID 1963991); settings: CellTiter-Glo, 48 h, stronger effect = lower value
In short: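 Three TFE3-fusion RCC lines (UOK109, UOK124, UOK145), 500 cells/well in complete medium, were treated with MIPE 4.0 compounds for 48 hours at 37 C. Viability was by CellTiter-Glo luminescence, normalized to DMSO (100%) and empty wells (0%); curves fitted over 11 concentrations.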

[11] = at 28.7 µM (top of the series), parasite line A
[12] = at 28.7 µM (top of the series), parasite line B
[13] = TFE3-RCC UOK109 viability, measured here: UOK109 Z-AUC
[14] = TFE3-RCC viability, measured here: UOK124 Z-AUC
[15] = TFE3-RCC viability, measured here: UOK145 Z-AUC
[16] = at 12.8 µM (top of the series), parasite line A
[17] = at 12.8 µM (top of the series), parasite line B

CCC1(c2ccccc2)C(=O)NCNC1=O
inactive: activity, negative = inhibition [1, 11] 6.87% | activity, negative = inhibition [1, 12] 11.7% | Potency [2] | Potency [3] | Potency [4] | Potency [5] | Potency [6] | Potency [7] | Potency [8] | Potency [9]

OCCN1CCN(CCCN2c3ccccc3Sc3ccc(C(F)(F)F)cc32)CC1
active: Potency ([1]; parasite line A) 7.08 µM | Potency ([1]; parasite line B) 10 µM | Potency [2] 7.08 µM | Potency [3] 3.16 µM | Potency [4] 12.6 µM | Potency [5] 10 µM | Potency [6] 8.91 µM | Potency [7] 11.2 µM | Potency [8] 12.6 µM | Potency [9] 11.2 µM

CCOC(=O)C(C)(C)Oc1ccc(Cl)cc1
inactive: activity, negative = inhibition [1, 11] 5.66% | activity, negative = inhibition [1, 12] 12.1% | Potency [2] | Potency [3] | Potency [4] | Potency [5] | Potency [6] | Potency [7] | Potency [8] | Potency [9]
0.307: z-score [10, 14]
-1.29: z-score [10, 13]
0.606: z-score [10, 15]

Cc1ccc(C(=O)Nc2ccc(S(=O)(=O)O)c3cc(S(=O)(=O)O)cc(S(=O)(=O)O)c23)cc1NC(=O)c1cccc(NC(=O)Nc2cccc(C(=O)Nc3cc(C(=O)Nc4ccc(S(=O)(=O)O)c5cc(S(=O)(=O)O)cc(S(=O)(=O)O)c45)ccc3C)c2)c1
-0.47: z-score [10, 15]
-1.39: z-score [10, 14]
inactive: Potency [2] | Potency [3] | Potency [6] | Potency [8] | Potency [9]
0.0489: z-score [10, 13]

CN(C)CCOC(c1ccccc1)c1ccccc1
inactive: activity, negative = inhibition [1, 11] 13.6% | activity, negative = inhibition [1, 12] 11.2% | Potency [2]
active: Potency [3] 11.2 µM

O=c1c(-c2ccc(O)cc2)coc2cc(O)cc(O)c12
inactive: activity, negative = inhibition [1, 11] -2.63% | activity, negative = inhibition [1, 12] -14.6% | Potency [2] | Potency [3] | Potency [4] | Potency [5] | Potency [6] | Potency [7] | Potency [8] | Potency [9]

NCCc1cnc[nH]1
0.389: z-score [10, 15]
-0.102: z-score [10, 13]
inactive: activity, negative = inhibition [1, 11] 7.72% | activity, negative = inhibition [1, 12] 10.7% | Potency [3] | Potency [4] | Potency [5] | Potency [6] | Potency [8] | Potency [9]
0.743: z-score [10, 14]

CN(C)c1nc(N(C)C)nc(N(C)C)n1
inactive: activity, negative = inhibition [1, 16] 7.93% | activity, negative = inhibition [1, 17] -1.03% | Potency [2] | Potency [3] | Potency [4] | Potency [5] | Potency [6] | Potency [7] | Potency [8] | Potency [9]

Clc1ccc2nsnc2c1NC1=NCCN1
inactive: activity, negative = inhibition [1, 11] 6.78% | activity, negative = inhibition [1, 12] -11.1% | Potency [2] | Potency [3] | Potency [4] | Potency [5] | Potency [6] | Potency [7] | Potency [8] | Potency [9]

Cn1c(=O)c2c(ncn2C)n(C)c1=O
0.729: z-score [10, 15]
inactive: activity, negative = inhibition [1, 11] 6.06% | activity, negative = inhibition [1, 12] 8.5% | Potency [2] | Potency [4] | Potency [5] | Potency [6] | Potency [7] | Potency [8] | Potency [9]
0.696: z-score [10, 13]
0.536: z-score [10, 14]

Clc1ccc2c(c1)C(N1CCNCC1)=Nc1ccccc1O2
0.654: z-score [10, 15]
0.826: z-score [10, 13]
inactive: activity, negative = inhibition [1, 11] -18.9% | Potency [2] | Potency [8] | Potency [9]
0.445: z-score [10, 14]

Cn1cnc2c1c(=O)[nH]c(=O)n2C
inactive: activity, negative = inhibition [1, 11] 1.87% | activity, negative = inhibition [1, 12] -0.248% | Potency [2] | Potency [3] | Potency [4] | Potency [5] | Potency [6] | Potency [7] | Potency [8] | Potency [9]

CN(C)C(=N)N=C(N)N
inactive: activity, negative = inhibition [1, 16] 11.7% | activity, negative = inhibition [1, 17] 23.8% | Potency [2] | Potency [3] | Potency [4] | Potency [6] | Potency [7] | Potency [8] | Potency [9]
0.981: z-score [10, 15]
1.58: z-score [10, 14]
0.797: z-score [10, 13]

Cc1cc(C(C)(C)C)c(O)c(C)c1CC1=NCCN1
inactive: activity, negative = inhibition [1, 11] -4.77% | activity, negative = inhibition [1, 12] -3.69% | Potency [2] | Potency [3] | Potency [4] | Potency [5] | Potency [6] | Potency [7] | Potency [8] | Potency [9]
0.384: z-score [10, 13]
1.63: z-score [10, 15]
0.625: z-score [10, 14]

Cc1cn([C@H]2C[C@H](N=[N+]=[N-])[C@@H](CO)O2)c(=O)[nH]c1=O
inactive: activity, negative = inhibition [1, 11] -7.84% | activity, negative = inhibition [1, 12] 9.23% | Potency [2] | Potency [3] | Potency [4] | Potency [5] | Potency [6] | Potency [7] | Potency [8] | Potency [9]

CC(=O)OCC(CCn1cnc2cnc(N)nc21)COC(C)=O
0.583: z-score [10, 13]
1.13: z-score [10, 15]
inactive: activity, negative = inhibition [1, 11] -2.23% | activity, negative = inhibition [1, 12] 0.392% | Potency [2] | Potency [3] | Potency [4] | Potency [5] | Potency [6] | Potency [7] | Potency [8] | Potency [9]
0.498: z-score [10, 14]

CS(=O)(=O)CCNCc1ccc(-c2ccc3ncnc(Nc4ccc(OCc5cccc(F)c5)c(Cl)c4)c3c2)o1
inactive: activity, negative = inhibition [1, 11] 6.38% | activity, negative = inhibition [1, 12] -5.13% | Potency [2] | Potency [3] | Potency [4] | Potency [5] | Potency [6] | Potency [7] | Potency [8] | Potency [9]

Cc1cc(C(C)(C)C)cc(C)c1CC1=NCCN1
inactive: activity, negative = inhibition [1, 16] -3.52% | activity, negative = inhibition [1, 17] -6.56% | Potency [2] | Potency [3] | Potency [4] | Potency [5] | Potency [6] | Potency [7] | Potency [8] | Potency [9]

CC#C[C@]1(O)CC[C@H]2[C@@H]3CCC4=CC(=O)CCC4=C3[C@@H](c3ccc(N(C)C)cc3)C[C@@]21C
active: Potency ([1]; parasite line A) 8.91 µM | Potency ([1]; parasite line B) 8.91 µM | Potency [2] 8.91 µM | Potency [3] 2.82 µM | Potency [4] 12.6 µM | Potency [5] 7.08 µM
